PubChem BioAssay (NCI)
About 79,000 compounds went through this panel and 15% of them were active in at least one assay; those are over-represented in the sample as a whole. Activity calls are given as the source filed them. Cut-off read from the data, not from the text of the source: active = growth inhibition above about 70%; inactive = the rest.

Tests used:
[1] = NCI Yeast Anticancer Drug Screen. Data for the rad50 strain (AID 155);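 note: 0% = growth of vehicle-only cultures of the same strain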; details: S. cerevisiae rad50 strain growth inhibition; at 50.0 µM; stronger effect = higher value
In short: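 Genetically altered yeast (DNA repair pathway); compound treatment; growth inhibition vs vehicle ctrl.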

[2] = NCI Yeast Anticancer Drug Screen. Data for the mec2-1 strain (AID 157); details: S. cerevisiae mec2-1 strain, at 50.0 µM, stronger effect = higher value
In short: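 Yeast mec2-1 mutant treated with compound. Readout: growth inhibition vs vehicle controls.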

[3] = NCI Yeast Anticancer Drug Screen. Data for the sgs1 mgt1 strain (AID 161);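 note: 0% = growth of cultures given vehicle only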; details: S. cerevisiae sgs1 mgt1 strain, at 50.0 µM, stronger effect = higher value
In short: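 Inhibition of yeast growth, normalised to vehicle-treated controls, is reported for a strain bearing genetic alterations in DNA damage repair.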

[4] = NCI Yeast Anticancer Drug Screen. Data for the cln2 rad14 strain (AID 165);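 note: 0% = growth equal to vehicle treated cultures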; details: S. cerevisiae cln2 rad14 strain, at 50.0 µM, stronger effect = higher value
In short: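 cln2 rad14 yeast strain; compound exposure; growth inhibition read vs vehicle controls.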

[5] = NCI Yeast Anticancer Drug Screen. Data for the bub3 strain (AID 167); details: S. cerevisiae bub3 mutant strain, at 50.0 µM, stronger effect = higher value
In short: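 Yeast carrying a defined mutation is treated with each compound, and growth is compared with that of vehicle-exposed cells to give inhibition.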

[6] = NCI Yeast Anticancer Drug Screen. Data for the mlh1 rad18 strain (AID 175); details: S. cerevisiae mlh1 rad18 strain growth inhibition; at 50.0 µM; stronger effect = higher value
In short: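 Yeast w/ defined DNA-repair lesions; compound exposure; growth vs vehicle controls → % inhibition.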

Measured: growth inhibition

CC1CNC2C(C)C3C(CC4C5CCC6CC(N=Cc7ccccc7O)CCC6(C)C5CCC43C)OC2(O)C1 (centres undefined)
inactive: [1] 25.8% | [2] -6.2% | [3] -4.3% | [4] -3.95% | [5] 0.3% | [6] 0.55%

CC1CNCC(C)N1C(=O)c1ccccc1 (centres undefined)
inactive: [1] 3.85% | [2] 5.15% | [3] -7.7% | [4] 3.25% | [5] 1.5% | [6] -39.5%

Clc1cc(OCC23CC4CC(CC(C4)C2)C3)nc(OCC23CC4CC(CC(C4)C2)C3)n1
inactive: [1] -35.1% | [2] 4.6% | [3] -18.7% | [4] -4.8% | [5] 9% | [6] -13.4%

CCC(=O)n1ncc2ccc([N+](=O)[O-])cc21
inactive: [1] 3.45% | [2] 5.15% | [3] -2.8% | [4] -105% | [5] -4.45% | [6] -7.5%

CN(C(=O)CCCO)c1cc([N+](=O)[O-])ccc1OCc1ccccc1
inactive: [1] 7.6% | [2] 2.8% | [3] -1.2% | [4] -0.8% | [5] 0.7% | [6] -0.75%

CO[C@H]1C=CO[C@@]2(C)Oc3c(C)c(O)c4c(O)c(c(CN5CCN(C)CC5)c(O)c4c3C2=O)NC(=O)/C(C)=C\C=C[C@H](C)[C@H](O)C(C)[C@@H](O)C(C)[C@H](OC(C)=O)[C@@H]1C (some centres undefined)
inactive: [1] -14.5% | [2] -4.85% | [3] -21.1% | [4] 54% | [5] -36.2% | [6] -34.4%

CC(C)C(=O)OCc1ccc(Cl)cc1
inactive: [1] 29.8% | [2] 38.3% | [3] 21.8% | [4] 12.1% | [5] 26.8% | [6] 17.4%

O=C1NC(=O)C(c2ccc(Cl)c(Cl)c2)N1 (centres undefined)
inactive: [1] 11.2% | [2] -10% | [3] -13.2% | [4] -13.7% | [5] -12.9% | [6] -3.55%

COC(=O)c1c(C(=O)OC)c2ccccn2c1-c1cc(OC)c(Br)c(=O)o1
inactive: [1] -0.2% | [2] -17.8% | [3] -7.6% | [4] -18.9% | [5] -4.15% | [6] -105%

COc1ccc(-c2ccc(OC)cc2)cc1
inactive: [1] 2.9% | [2] -2.75% | [3] -3.8% | [4] -0.65% | [5] 21.4% | [6] 3%

Clc1ccc(CSC2=NCCN2)cc1Cl
inactive: [1] -17% | [2] -26.4% | [3] -21.9% | [4] -24.4% | [5] -14% | [6] 12.8%

NC(=O)c1cccc(NC=O)c1
inactive: [1] 5.3% | [2] 6% | [3] 22.1% | [4] 29.7% | [5] 4.45% | [6] 25.8%

O=C(/C=C/c1ccccn1)c1ccc(Cl)cc1
inactive: [1] 22.1% | [2] 10.7% | [3] 24.1% | [4] 16.9% | [5] 22.4% | [6] 13.1%

COc1cc(/C=C/C(=N\NC(N)=S)c2sc(NNC(C)=O)nc2C)ccc1O
inactive: [1] 22.9% | [2] 6.8% | [3] 16.3% | [4] 21.2% | [5] 24.6% | [6] 14.8%

COc1ccc(/C=N/NC(=O)c2ccc(N)cc2)cc1
inactive: [1] -1.65% | [2] 3% | [3] 14.4% | [4] -15.9% | [5] 22.4% | [6] 8.75%

COc1cc(/C=C(\C#N)C(N)=O)cc(Br)c1O
inactive: [1] -13.5% | [2] -24% | [3] 15.9% | [4] 8.65% | [5] 7.45% | [6] -7.35%

NNC(=O)C(CSC(c1ccccc1)(c1ccccc1)c1ccccc1)NC(=O)OCc1ccccc1 (centres undefined)
active: [1] 87.1% | [2] 86% | [3] 94.8% | [4] 83.6% | [5] 89% | [6] 95.2%

CCCCOC(=O)C(C)OC(=O)COc1ccc(Cl)cc1C (centres undefined)
inactive: [1] 5.05% | [2] -13.7% | [3] 15.4% | [4] -40.7% | [5] 2.25% | [6] -1.05%

NC(=O)CO
inactive: [1] 22.2% | [2] -15.9% | [3] 17.6% | [4] 5.35% | [5] 5.7% | [6] 19.5%

O=C1CC[C@@H](C(=O)Nc2cccc3ccccc23)N1
inactive: [1] -7.15% | [2] 8.45% | [3] 8.5% | [4] -24.4% | [5] 10.6% | [6] 21.2%

O=C(O)C1Cc2ccccc2OC1=O (centres undefined)
inactive: [1] -18% | [2] -25.6% | [3] -16.7% | [4] 0.6% | [5] 0.35% | [6] -21.6%

C[n+]1cn(C2=C([O-])c3ccccc3C(=O)/C2=N\S(=O)(=O)c2ccccc2)c2ccccc21
inactive: [1] 0.95% | [2] 4.8% | [3] 2.4% | [4] -0.6% | [5] 4.35% | [6] -28.9%

OCC1=CC(c2ccccc2)(c2ccccc2)c2ccccc21
active: [1] 95.2% | [2] 96.3% | [3] 96.7% | [4] 93.2% | [5] 95.5% | [6] 95.4%

CN1/C(=C/C=C/C=C/C=C2C(=O)c3ccccc3C2=O)C(C)(C)c2ccccc21
inactive: [1] -13.6% | [2] 10.5% | [3] 16.1% | [4] -39.5% | [5] -8.9% | [6] 26.8%

COC(=O)CCCC1(CCCC(=O)OC)CCCCCCCCC(CCCC(=O)OC)(CCCC(=O)OC)C(=O)C1=O
inactive: [1] 21.8% | [2] 36.9% | [3] 37.2% | [4] 45.5% | [5] 35.8% | [6] 47.6%

Cc1cc(S(=O)(=O)O)cc(C(C)(C)C)c1O
inactive: [1] -15.6% | [2] -11.4% | [3] 6.3% | [4] 6.25% | [5] -2.45% | [6] -20.6%

CN(C)CC(CCC(=O)c1ccccc1)C(=O)c1ccccc1 (centres undefined)
inactive: [1] 8.05% | [2] 15.8% | [3] 26.2% | [4] -45.8% | [5] 14.2% | [6] 5.5%

Clc1ccccc1N=Cc1ccc(C=Nc2ccccc2Cl)cc1
inactive: [1] 26.9% | [2] 23.8% | [3] 34% | [4] 3.3% | [5] 38.5% | [6] 25.9%

OC1(C2(O)CCCCC2)CCCCC1
inactive: [1] -38.2% | [2] 13.4% | [3] 22.1% | [4] -32.5% | [5] -11.8% | [6] 3.75%

O=C(O)c1c[nH]c2c(Cl)cccc2c1=O
inactive: [1] 18.9% | [2] -16.4% | [3] 4.3% | [4] 10.8% | [5] 18.4% | [6] 14.4%

CC1OC(C)(c2ccc(Cl)cc2)OCC1(C)C (centres undefined)
inactive: [1] -2.45% | [2] -1.15% | [3] 2.5% | [4] -26.6% | [5] 17.8% | [6] 16.9%

CC(C)C(NC(=O)C1CSC(C)(C)N1C=O)C(N)=O (centres undefined)
inactive: [1] -5.2% | [2] -31.6% | [3] 12.3% | [4] -6.7% | [5] 36.7% | [6] -25.2%

N#CCCN(Cc1ccccc1)CN1C(=O)c2ccccc2C1=O
inactive: [1] 8.75% | [2] 5.5% | [3] 12.1% | [4] 17.9% | [5] 6.4% | [6] -10.3%

COC(=O)C1(C)CCCC2(C)c3cc(OC)ccc3C(=O)C(Cl)C12 (centres undefined)
inactive: [1] 7.8% | [2] 0.15% | [3] 6.45% | [4] -13.8% | [5] 26.4% | [6] 5.7%

CCN(CC)CC(=O)N1CCc2c([nH]c3ccccc23)C1c1cccnc1 (centres undefined)
inactive: [1] -40.1% | [2] -21.4% | [3] -11.6% | [4] -5.95% | [5] -35.5% | [6] -34.5%

CC(=O)c1ccc(OC(=O)Nc2ccc(C)cc2)cc1
inactive: [1] -2.25% | [2] 27.3% | [3] 17.8% | [4] -6.2% | [5] 26.5% | [6] 15.6%

CCC(=O)c1ccc2ccccc2c1
inactive: [1] 5.1% | [2] 3.75% | [3] -0.65% | [4] -10.1% | [5] -2.1% | [6] -0.55%

O=C1CCSc2c(cnc3ccccc23)N1
inactive: [1] -17.1% | [2] -12.4% | [3] -26.4% | [4] -18.1% | [5] -18.6% | [6] -46.8%

COC(=O)C1=C(C)NC(C)=C(C(=O)OC)C1c1cccc(NO)c1
inactive: [1] 9.6% | [2] 16.4% | [3] 47.4% | [4] 24% | [5] 43.3% | [6] 2.85%
